Assay results: PubChem BioAssay (NCATS)
Results filed as inconclusive are left out. Calls of active or inactive are those of the source. The call rests on the fitted dose curve; in most records, active means well fitted curve in the direction sought with a large enough effect; inconclusive means small, poorly fitted or top-dose-only effect, or another doubt; inactive means no such curve, though single readings can be large; an effect the other way counts as inactive or inconclusive.

Key:
[1] = Cell Viability - LYMP2-004 (AID 966); further: nearly all actives have a fitted effect of over 65% in size
In short: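 Cells seeded 2500/well, rested 5 hr at 37 C, dosed across a concentration series, incubated 24 hr at 37 C, then CellTiter-Glo added for 30 min at room temperature and luminescence read. Hill fitting gave AC50.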

[2] = Cell Viability - LYMP2-009 (AID 968); further: series mostly up to about 92 µM; nearly all actives have a fitted effect of over 55% in size
[3] = Cell Viability - LYMP2-011 (AID 969); further: nearly all actives have a fitted effect of over 60% in size
In short: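 2500 cells/well, 5 hr 37 C; compound added, 24 hr 37 C; CellTiter-Glo 30 min RT; luminescence. qHTS concentration-response, Hill-equation AC50. Tetraoctylammonium bromide positive control.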

[4] = Cell Viability - LYMP2-013 (AID 970); further: series mostly up to about 92 µM; nearly all actives have a fitted effect of over 55% in size
In short: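 qHTS; 2500 lymphoblastoid cells/well; 5 hr 37 C settle; cpd 24 hr 37 C; CellTiter-Glo, 30 min RT; luminescence. AC50 = Hill fit.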

[5] = Cell Viability - LYMP2-017 (AID 972); further: series mostly up to about 92 µM; nearly all actives have a fitted effect of over 55% in size
In short: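 2500 cells/well, 5 h 37 C; cpd 24 h 37 C in complete medium; CellTiter-Glo, 30 min RT; luminescence (ATP). AC50 via Hill fit, qHTS.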

[6] = Cell Viability - LYMP2-019 (AID 973); further: nearly all actives have a fitted effect of over 55% in size
In short: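 Luminescent ATP read-out (CellTiter-Glo, 30 min room temperature) served as the viability measure after 24 hr treatment of lymphoblastoid cells at 37 C. Concentration-response data were fitted to the Hill equation for AC50.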

[7] = Cell Viability - LYMP2-021 (AID 974)
In short: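 Plate 2500 lymphoblastoid cells per well and incubate 5 hr at 37 C. Add compounds over a concentration range and incubate 24 hr at 37 C. Add CellTiter-Glo, wait 30 min at room temperature, read luminescence.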

[8] = Cell Viability - LYMP2-023 (AID 975)
In short: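 2500 cells/well, 5 hr 37 C; cpd 24 hr 37 C; CellTiter-Glo, 30 min RT; luminescence. qHTS conc-response, Hill fit -> AC50. Pos ctrl tetraoctylammonium bromide.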

[9] = Cell Viability - LYMP2-002 (AID 977); further: series mostly up to about 92 µM
In short: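 Luminescent ATP readout (CellTiter-Glo, 30 min room temperature) after 24 h compound exposure at 37 C of a human lymphoblastoid line, 2500 cells/well. AC50 values derived by standard Hill fitting of qHTS concentration-response data.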

[10] = Cell Viability - LYMP2-006 (AID 978); further: series mostly up to about 92 µM; nearly all actives have a fitted effect of over 60% in size
In short: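 Concentration-dependent loss of intracellular ATP in a human lymphoblastoid line after 24 hr treatment at 37 C was measured by CellTiter-Glo luminescence, with AC50 values obtained from standard Hill-equation modelling.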

[11] = Cell Viability - LYMP2-007 (AID 979);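 further: cells exposed to compound for 24 h before reading; nearly all actives have a fitted effect of over 60% in size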
In short: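 Luminescent ATP signal (CellTiter-Glo) serves as the viability read-out after 24 hr compound treatment of lymphoblastoid cells in complete medium at 37 C. Concentration-response data were fitted to the Hill equation to give AC50 values.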

[12] = Cell Viability - LYMP2-008 (AID 980); further: nearly all actives have a fitted effect of over 60% in size
In short: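 qHTS, human lymphoblastoid line, 2500 cells/well; 5 hr preincubation, 24 hr compound, 37 C. CellTiter-Glo ATP luminescence. AC50 via Hill equation. Tetraoctylammonium bromide positive control.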

[13] = Cell Viability - LYMP2-010 (AID 981); further: nearly all actives have a fitted effect of over 55% in size
In short: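 Luminescent ATP signal (CellTiter-Glo) served as the viability read-out. Cells of the human lymphoblastoid line were treated with compound over a concentration range for 24 hours at 37 C, and AC50 values came from Hill-equation modeling.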

[14] = Cell Viability - LYMP2-012 (AID 982)
[15] = Cell Viability - LYMP2-014 (AID 983); further: series mostly up to about 92 µM; nearly all actives have a fitted effect of over 50% in size
In short: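 Luminescent ATP signal (CellTiter-Glo, 30 min at room temperature) serves as the viability read-out after 24 hr compound exposure at 37 C. Cells were seeded at 2500 per well and settled 5 hr beforehand.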

[16] = Cell Viability - LYMP2-016 (AID 984); further: nearly all actives have a fitted effect of over 55% in size
In short: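 Acute toxicity in a Coriell human lymphoblastoid line is scored as loss of intracellular ATP over 24 h of treatment in complete medium. CellTiter-Glo signal is fitted across concentrations with the Hill equation to give AC50.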

[17] = Cell Viability - LYMP2-018 (AID 985); further: nearly all actives have a fitted effect of over 50% in size
In short: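 Luminescent ATP signal (CellTiter-Glo, read after 30 min at room temperature) reports viable cells after 24 hr compound treatment at 37 C. Concentration-response data were fitted to the standard Hill equation for AC50.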

[18] = Cell Viability - LYMP2-005 (AID 967); further: series mostly up to about 92 µM
In short: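 qHTS viability screen in LYMP2-005 cells: 24 h at 37 C with compound, ATP luminescence via CellTiter-Glo, AC50 from Hill curves.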

[19] = Cell Viability - LYMP2-015 (AID 971); further: nearly all actives have a fitted effect of over 55% in size
In short: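 Luminescent ATP read-out (CellTiter-Glo) served as the viability measure after lymphoblastoid cells were exposed to compounds for 24 hours at 37 C. Concentration-response data were fitted with the Hill equation to give AC50.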

[20] = Cell Viability - LYMP2-025 (AID 976); further: series mostly up to about 92 µM
In short: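 Seed 2500 LYMP2-025 cells/well; 5 hr at 37 C; add compound; 24 hr at 37 C; add CellTiter-Glo; 30 min RT; read luminescence. AC50 from Hill-modelled concentration-response.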

Measured: Potency

O=Cc1c(Cl)cccc1Cl
not listed: [18] | [19] | [20]
inactive: all other assays above

Nc1cc(Cl)c(N)c(Cl)c1
not listed: [1]
inactive: all other assays above

O=C(O)c1ccc(Cl)c(Cl)c1
not listed: [1]
inactive: all other assays above

CC(=O)OC(C)=O
not listed: [1]
inactive: all other assays above

CC(C)Nc1ccccc1
not listed: [18] | [20]
inactive: all other assays above

C=C(C)C(=O)OCC(C)C
not listed: [8] | [18]
inactive: all other assays above

O=Cc1ccccc1Cl
not listed: [1] | [11]
inactive: all other assays above

O=C(O)c1cccc([N+](=O)[O-])c1
not listed: [7] | [8] | [18]
inactive: all other assays above

O=[N+]([O-])c1ccc2nc[nH]c2c1
not listed: [18] | [20]
inactive: all other assays above

S=C([S-])NCCNC(=S)[S-].[Zn+2]
not listed: [5] | [13] | [18]
inactive: all other assays above

COC(=O)CC#N
not listed: [1]
inactive: all other assays above

CSCCC=O
not listed: [7] | [18]
inactive: all other assays above

Nc1ccc([N+](=O)[O-])c(N)c1
not listed: [7] | [12] | [18]
inactive: all other assays above

CC(C)(O)CCC(C)(C)O
not listed: [18] | [20]
inactive: all other assays above

CC(C)CCOC(=O)/C=C/c1ccccc1
not listed: [8] | [13] | [18]
inactive: all other assays above

C=C(C)C(=O)OCCCCCC
not listed: [8] | [18]
inactive: all other assays above
